Source: the supplement of paper PMC12669032
Values without a mark were called inactive.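 The calls were made as follows: active = AUC reduced over 20% with Padj below 0.05 in at least 2 of 3 replicates; inactive = otherwise.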

Assays:
Assay in all cases: growth AUC relative to DMSO control (median of replicates) (fraction); higher = more growth (less inhibition), active = hit call of the paper
Settings in all cases: 20 µM; 24 h
Akkermansia muciniphila = system: Akkermansia muciniphila
In short: (§1)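 Each value is the median of three biological replicates, grown on separate days, of a gut bacterial monoculture incubated anaerobically at 37 °C in mGAM with 20 µM compound (1% DMSO). Cultures started at OD600 0.05 and were read at OD600 hourly for 24 h, with the minimum OD set to 0. Area under the growth curve was normalised to the plate median of solvent-only wells, or to row and column medians on the industrial chemical plate.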

Bacteroides caccae = system: Bacteroides caccae
In short: as §1

Bacteroides clarus = system: Bacteroides clarus
In short: as §1

Bacteroides dorei = system: Bacteroides dorei
In short: as §1

Bacteroides stercoris = system: Bacteroides stercoris
In short: as §1

[1] = system: Bacteroides thetaiotaomicron
In short: as §1

Bacteroides uniformis = system: Bacteroides uniformis
In short: as §1

[2] = system: Bifidobacterium longum subsp. longum
In short: as §1

Clostridium difficile = system: Clostridium difficile
In short: as §1

Collinsella aerofaciens = system: Collinsella aerofaciens
In short: as §1

SMILES	growth AUC (Akkermansia muciniphila)	growth AUC (Bacteroides caccae)	growth AUC (Bacteroides clarus)	growth AUC (Bacteroides dorei)	growth AUC (Bacteroides stercoris)	growth AUC [1]	growth AUC (Bacteroides uniformis)	growth AUC [2]	growth AUC (Clostridium difficile)	growth AUC (Collinsella aerofaciens)
Cc1cc(C)nc(NC(=O)NS(=O)(=O)c2ccccc2C(=O)OC2COC2)n1	1.03	0.952	0.973	0.945	1.04	0.752 (active)	1.03	0.858	1.05	0.98
OC(Cc1ccccc1Cl)(Cn1[nH]cnc1=S)C1(Cl)CC1 (stereo not given)	1.02	0.971	0.856	0.91	1.04	0.821	0.805	0.842	0.985	1.04
CCOP(=O)(OCC)O/C(=C/Br)c1ccc(Cl)cc1Cl	1.06	0.94	0.952	0.948	0.879	0.89	0.821	0.991	0.978	1.06
Cc1c(COC(=O)[C@@H]2[C@H](/C=C(\Cl)C(F)(F)F)C2(C)C)cccc1-c1ccccc1	0.924	0.971	0.998	1.01	0.972	0.974	1.01	0.923	1.02	0.928
CCc1cccc(C)c1N(C(=O)CCl)[C@@H](C)COC	1.13	0.95	0.99	0.98	1.2	0.975	1	1.03	0.961	0.963
N#Cc1c(O)c(Cl)c(Cl)c(C#N)c1Cl	1.02	0.98	0.979	0.969	0.979	0.995	0.784 (active)	1.02	1.02	0.985
N#CN=C1SCCN1Cc1ccc(Cl)nc1	0.871	1	1	0.967	1.22	0.999	0.991	1.04	1.02	0.98
COC(=O)C(C)(Cl)Cl	0.86	0.984	1.01	1.02	1	1.04	0.968	1.02	1.01	1.01
COCC(=O)N(c1c(C)cccc1C)C(C)C(=O)OC (stereo not given)	1.11	1.03	1.02	1.03	1.08	1.02	1.02	1.1	1.04	1.02
ClC1(Cl)C2(Cl)C3(Cl)C4(Cl)C(Cl)(Cl)C5(Cl)C3(Cl)C1(Cl)C5(Cl)C24Cl (stereo not given)	0.866	0.966	0.972	1.01	1.06	1	0.937	0.846	1	0.94
CCCCOC(=O)N(C)SN(C)C(=O)Oc1cccc2c1OC(C)(C)C2	1.03	1.02	0.969	1.01	1.08	1.04	1	1.11	0.992	1.01
CCNC(=O)NC(=O)/C(C#N)=N/OC	0.998	1	1	0.983	1.08	1	0.956	0.901	0.965	1.07
CCOP(=S)(OCC)OP(=S)(OCC)OCC	0.981	0.986	0.953	0.993	1.02	0.956	0.988	1.01	0.986	1.02
C=CCOC(Cn1ccnc1)c1ccc(Cl)cc1Cl.O=S(=O)(O)O (stereo not given)	0.744	0.949	0.925	1	0.994	0.931	0.977	0.843	0.884	0.845
CN(C)C(=O)Nc1ccc(Cl)cc1	0.948	1.02	0.971	1.01	1.05	0.973	1.02	0.99	0.979	1.03
CCCCOC(=O)[C@@H](C)Oc1ccc(Oc2ccc(C#N)cc2F)cc1	1.1	0.973	1	0.969	0.973	0.954	0.975	0.984	0.981	0.984
COP(N)(=S)Oc1ccccc1C(=O)OC(C)C (stereo not given)	1.19	1.02	0.981	0.893	0.979	0.998	0.999	1.03	0.993	0.993
CCOP(=S)(OCC)SCS(=O)CC (stereo not given)	1.03	0.99	0.994	1.01	1.05	1.02	0.994	1.03	0.972	1.01
COC[C@H](C)N(C(=O)CCl)c1c(C)csc1C	1.08	1	0.983	0.951	0.95	1	0.981	1.04	0.976	1
COC(=O)c1ccccc1CS(=O)(=O)NC(=O)Nc1nc(OC)cc(OC)n1	0.94	1.02	0.972	0.985	0.969	1.02	1.01	1.05	1.02	0.956
CCC1(C(=O)NC(C)c2ccc(Cl)cc2)C(C)C1(Cl)Cl (stereo not given)	1.18	0.963	0.985	0.884	0.958	0.909	0.881	0.969	0.969	0.942
Cc1cc(OC(=O)N(C)C)nn1C(=O)N(C)C	0.959	1.02	0.992	0.968	1.09	1.02	0.979	0.988	1.01	1.02
CCNc1nc(NCC)nc(SC)n1	1.14	0.946	1.02	0.994	1.26	0.955	1	1.08	0.981	0.996
CN/C(=N\[N+](=O)[O-])NCc1cnc(Cl)s1	0.906	0.93	1.02	1.03	1.17	1	1	1.03	0.979	0.988
CNC(=O)Oc1cc(C)c(S(C)(=O)=O)c(C)c1	0.967	1.02	0.963	0.995	0.995	0.97	0.97	0.985	0.998	1.01
Cc1cc(Cl)ccc1OCC(=O)O.O.[Na]	1.25	0.981	1.01	0.921	1.02	1.05	0.993	1.05	1.02	0.98
Clc1cccc(C(Cl)(Cl)Cl)n1	1.16	1.01	1.01	0.948	1.03	1.02	0.961	1.06	1.01	0.974
CSc1nc(N=[N+]=[N-])nc(NC(C)C)n1	0.963	1.04	0.993	1.04	0.975	1.02	1.07	0.849	1.02	0.998
